AmpC inh no detg – qHTS Inhibitors of AmpC Beta-Lactamase (assay without detergent); 330,000 compounds, 0.52% hits; AmpC nitrocefin hydrolysis, absorbance 480 nm, 0.0001% Triton; Potency, µM (doses to about 57.1 µM), without a hit: at the top dose activity change, negative = inhibition, usual class: inhibitors; P00811; AID 485341, 2010;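 further: plate controls were no compound for no effect and no enzyme for full effect; nearly all actives have a fitted effect of over 20% in size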
Target sequence (P00811 whole entry, looked up): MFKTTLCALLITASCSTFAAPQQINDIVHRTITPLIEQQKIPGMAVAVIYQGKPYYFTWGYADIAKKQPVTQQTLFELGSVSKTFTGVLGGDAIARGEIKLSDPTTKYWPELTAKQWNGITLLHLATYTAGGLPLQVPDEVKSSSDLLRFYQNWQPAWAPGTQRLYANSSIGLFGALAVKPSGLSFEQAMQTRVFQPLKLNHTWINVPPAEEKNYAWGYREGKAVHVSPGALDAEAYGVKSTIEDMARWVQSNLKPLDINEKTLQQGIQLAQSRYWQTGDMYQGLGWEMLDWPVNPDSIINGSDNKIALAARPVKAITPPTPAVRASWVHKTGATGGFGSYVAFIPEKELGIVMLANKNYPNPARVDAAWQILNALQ
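20 mM phosphate pH 7.0 + 0.01% (detergent screen) or 0.0001% Triton X-100; 5.3 nM AmpC reagent; cpd preinc 15 min RT; nitrocefin (800 uM stock) to start; A480 q20 s × 4 min; Activity was normalised to no-enzyme and no-compound control wells.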
AMA1 RON2 block – qHTS for Inhibitors of AMA1-RON; Towards Development of Antimalarial Drug Lead: Primary Screen; Plasmodium falciparum AMA1 (3D7) - RON2 peptide interaction; AlphaScreen AMA1-biotinylated RON2 peptide binding; Potency, µM (highest dose often 58.2 µM), inactives show top-dose activity change, negative = inhibition, usual class: inhibitors; 360,000 compounds, 0.2% hits; AID 720542, 2013;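 further: 0% = vehicle wells and -100% = peptide control; nearly all actives have a fitted effect of over 45% in size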
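AMA1 (3D7) with his tag at 25 nM final met compounds first, then biotinylated RON2 peptide at 25 nM; detection used donor plus acceptor beads, 10 µg/mL apiece, read by AlphaScreen after 30 min at room temperature.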
Pf growth 96h – Primary qHTS for delayed death inhibitors of the malarial parasite plastid, 96 hour incubation | P. falciparum luciferase reporter growth, 96 h | Potency, µM (top dose mostly 28.7 µM), for inactives: top-dose activity change, negative = inhibition, hits mostly inhibitors | 320,000 compounds, 6.9% hits
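Erythrocytes infected with luciferase-expressing P. falciparum were dispensed at 2% hematocrit and 0.05% parasitemia (final), then incubated with compounds 96 hours at 37 C in 5% CO2. Luminescence after detection reagent addition reported growth.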
Pf growth 48h – Primary qHTS for delayed death inhibitors of the malarial parasite plastid, 48 hour incubation; 310,000 compounds, 5.9% hits; AID 504832, 2011; Potency, µM (top dose mostly 28.7 µM), for the others: at the top dose activity change, negative = inhibition, actives largely listed as inhibitors; P. falciparum luciferase growth in erythrocytes, 48 h
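A one-generation exposure of luciferase-tagged malaria parasites in RPMI 1640/Albumax erythrocyte culture, 37 C and 5% CO2. Inhibition is inferred from decreased luminescence after adding detection reagent.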
AmpC inh detg – qHTS Inhibitors of AmpC Beta-Lactamase (assay with detergent); P00811; AmpC hydrolysis of nitrocefin, absorbance 480 nm, 0.01% Triton; Potency, µM (top dose mostly 114 µM), for inactives: at the top dose activity change, negative = inhibition, hits mostly inhibitors; 370,000 compounds, 0.041% hits; AID 485294, 2010;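 further: 0% = no-compound wells and -100% = no-enzyme wells; nearly all actives have a fitted effect of over 25% in size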
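20 mM phosphate pH 7.0 + 0.01% (detergent screen) or 0.0001% Triton X-100; 5.3 nM AmpC reagent; cpd preinc 15 min RT; nitrocefin (800 uM stock) to start; A480 q20 s × 4 min; Activity was normalised to no-enzyme and no-compound control wells.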
HCV inh – qHTS Assay for Inhibitors of Hepatitis C Virus (HCV). Huh7.5.1 HCVcc-Cre infection, luciferase reporter, 44 h. Potency, µM (highest dose often 41.8 µM), for the others: at the top dose activity change, negative = inhibition, most hits filed as inhibitors. 340,000 compounds, 3.4% hits. AID 651820, 2012
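A cell-based infection assay in which seeded cells (1,000 per well) receive test compound after 4 h, are inoculated with HCVcc-Cre at approximately 0.5 moi, and are incubated 44 h before luminescence detection.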
The depositor's hits bear a star; ? = inconclusive; . = not tested or not shown; [ ] = another dose, or the depositor's remark. Only some compounds are listed: those with a hit (about 11% of all), similar ones and a draw of the others. The call rests on the fitted dose curve; in most records, active means well fitted curve in the direction sought with a large enough effect; inconclusive means small, poorly fitted or top-dose-only effect, or another doubt; inactive means no such curve, though single readings can be large; an effect the other way counts as inactive or inconclusive. Unless noted, on the % scale 0 is the no-effect control and ±100 the full control effect; potency means the concentration at half of the fitted maximal effect.

SMILES | AmpC inh no detg | AMA1 RON2 block | Pf growth 96h | Pf growth 48h | AmpC inh detg | HCV inh
O=C1NC(=O)/C(=C\c2ccc(N3CCOCC3)o2)N1 | -16% | 92% | ? | 7.4µM* | -8% | 11%
CCOC(=O)CSc1nc(Nc2ccc3c(c2)OCO3)c2ccccc2n1 | -35% | -4% | 8.3µM* | 8.3µM* | -7% | ?
CN(C)c1ccc(C(C(=O)NCc2ccccc2)N(Cc2cccnc2)C(=O)c2snc(C(N)=O)c2N)cc1 (stereo unspecified) | 16% | -11% | 13µM* | ? | 3% | -15%
CCOC(=O)c1ccc(Nc2nc(N3CCOCC3)nc(N3CCOCC3)n2)cc1 | -17% | -4% | ? | ? | -15% | ?
COc1ccc(CCC(=O)Nc2cc(Cl)ccc2N2CCN(C)CC2)cc1 | 87% | -7% | 4.7µM* | 7.4µM* | 0% | ?
Cc1ccc(NC(=O)c2c(C)nc3ccccn23)cc1C | 39% | -6% | 256% | 385% | ? | 6%
Cc1c(Cl)cccc1NC(=O)N1CCN(Cc2cc(=O)n3nc(-c4ccccc4F)sc3n2)CC1 | . | . | . | . | 15% | .
CCNc1nc(N2CCCC2)nc(N2CCCC2)n1 | 18% | 7% | 5% | 12µM* | 4% | 11µM*
Cc1cc2cc(CN(CCN3CCOCC3)C(=O)Nc3ccccc3F)c(=O)[nH]c2cc1C | 154% | 2% | . | 9.3µM* | 7% | 4%
O=C(NCc1ccccc1Cl)C1CCCN(c2ncnc3onc(-c4ccc(F)cc4)c23)C1 (stereo unspecified) | . | . | . | . | 0% | .
Cc1ccc(NC(=O)c2ccc3c(O)c(S(=O)(=O)c4ccccc4)c(=O)[nH]c3c2)cc1Cl | . | . | . | . | 5% | .
CCN(CC)CC(=O)Nc1ccc(-c2nc3cc(NC(=O)CN(CC)CC)ccc3o2)cc1 | -14% | -2% | -3% | 2.6µM* | ? | -24%
Cc1ccccc1Nc1c(C)c(C)nc2ncnn12 | -6% | 11% | ? | 25% | ? | 11µM*
COc1ccccc1NC(=O)C1CCCN(c2ncnc3c2nc2n3CCCCC2)C1 (stereo unspecified) | 113% | -1% | ? | ? | 1% | ?
COCCN(Cc1cn[nH]c1-c1ccc2cc(OC)ccc2c1)C(C)C | 1% | -2% | 12µM* | 15% | -1% | 1%
CCOC(=O)c1ccc(NC(=O)c2cc3cc(C)ccc3n2C)cc1 | . | . | . | . | 13% | .
CCCn1c(=N)c(C(=O)NCc2ccc3c(c2)OCO3)cc2c(=O)n3cccc(C)c3nc21 | 0% | -2% | 8% | 1µM* | ? | 0%
CCOC(=O)COc1ccc(CC)cc1C(=O)c1ccn2nc(-c3ccc(F)cc3)cc2n1 | . | . | . | . | 0% | .
CCc1cc(-c2n[nH]c(C)c2-c2nc3ccccc3n2C)c(O)cc1O | -59% | 87% | 13µM* | ? | 2% | ?
O=C(N/N=C/c1cc(Cl)ccc1O)c1ccccc1Br | -31% | 99% | ? | 3.7µM* | 5% | ?
CNC(=S)N(Cc1cccs1)Cc1cc2ccc(OC)cc2[nH]c1=O | -26% | ? | ? | ? | -9% | 0%
CCOC(=O)CC(NC(=O)c1cccs1)c1ccc(OCC)cc1 (stereo unspecified) | -9% | 8% | 10µM* | 6% | 4% | -6%
Cc1oc2cc3oc(=O)c(CCC(=O)NC4CC4)c(C)c3cc2c1C | -13% | 9% | ? | ? | -13% | ?
Cc1nn(-c2ccccc2)c2nc(-c3ccccc3)cc(C(=O)N3CCOCC3)c12 | 187% | 8% | 2.1µM* | -19% | ? | ?
Cc1ccc(-c2cn(CCN)c(-c3ccc(Cl)nc3)n2)cc1 | -19% | -1% | -5% | 10µM* | -11% | 1%
SMILES | AmpC inh no detg | AMA1 RON2 block | Pf growth 96h | Pf growth 48h | AmpC inh detg | HCV inh
Cc1cc2c(C)cc(=O)[nH]c2cc1NC(=O)CCl | -6% | 8% | 8.3µM* | ? | 8% | 11µM*
CCOC(=O)C1CCCN(C(=O)c2cccc(S(=O)(=O)N(Cc3ccccc3)c3ccccc3OC)c2)C1 (stereo unspecified) | 206% | -1% | ? | 10µM* | ? | 18%
COc1ccccc1-c1cc2nc(C)c(CCC(=O)NCCc3cccc(C)c3)c(C)n2n1 | . | . | . | . | -12% | .
COc1cccc(CNCc2c(C(=O)O)c(C)n(Cc3ccc(F)cc3Cl)c2C)c1OC | . | . | . | . | 22% | .
Cn1c(=O)c2c(nc(NCc3ccccc3)n2CCCc2ccccc2)n(C)c1=O | 36% | -12% | . | ? | ? | ?
Cc1ccc(CNC(=O)c2cccc(NC(=O)N3CCSc4ncccc43)c2)cc1 | . | . | . | . | 1% | .
CC(=O)Nc1ccc(S(=O)(=O)NCCc2cn3ccsc3n2)cc1 | . | . | . | . | 6% | .
Cc1ccc(S(=O)(=O)NC(CC(C)C)C(=O)Nc2ccncc2)cc1 (stereo unspecified) | -31% | -21% | 5.9µM* | 5.2µM* | 0% | 5%
O=C(NC1CC(=O)N(c2ccccc2)C1)c1cccs1 (stereo unspecified) | . | . | . | . | 2% | .
Cc1ccc(OCC(=O)N(Cc2cccc(F)c2)C2CCS(=O)(=O)C2)cc1 (stereo unspecified) | 39% | 0% | 10µM* | ? | 0% | 9%
CCOC(=O)N1CCN(Cc2nc3c(c(=O)n(C)c(=O)n3C)n2Cc2cccc3ccccc23)CC1 | 93% | 0% | 8.3µM* | 12µM* | ? | 10%
Cc1ccc(C(=O)CSc2ncc3c(n2)-c2ccccc2N(Cc2ccc(Cl)cc2)S3(=O)=O)cc1 | . | . | . | . | -9% | .
Cc1cccc(N2CCN(C(=O)c3ccc4c(c3)N(Cc3ccccc3)C(=O)c3ccccc3S4(=O)=O)CC2C)c1 (stereo unspecified) | . | . | . | . | -12% | .
O=C(CC1NCCNC1=O)Nc1cccc(F)c1 (stereo unspecified) | . | . | . | . | 0% | .
CCc1ccccc1NC(=S)NCC1CCN(c2ccc(OC)cc2)C1 (stereo unspecified) | -37% | -80% | ? | 12µM* | 5% | ?
C/C(=N\Nc1ccccn1)c1cccs1 | -22% | -10% | 264% | 342% | 2% | 10µM*
